For part of these data: Entries with a potency or affinity are not part of this list. Active and inactive are the calls of the source. Unless noted, no rule for the calls is given here.
Legend:
[1] = antimalarial activity against Dd2 strain (AID 2302;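 active = growth inhibition above 50% at the single 2 µM test dose, taken to imply half-maximal potency below 2 µM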;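 also: 0% = DMSO untreated growth and 100% = chloroquine plus artemisinin killed control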); conditions: P. falciparum Dd2 in RBCs, LDH growth readout, 72 h; at 2 µM; stronger effect = higher value
[2] = human hepatoma cell viability loss – ATP luminescence, cytotoxicity control for P. falciparum antimalarial project, primary screen (AID 2303;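 active = inhibition above 50%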;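 also: 0% = DMSO wells and 100% = digitonin-killed cells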); conditions: HepG2 viability, 24-48 h, at 10 µM, stronger effect = higher value
[3] = biological target: L-lactate dehydrogenase (Plasmodium falciparum (isolate CDC / Honduras)) (UniProt Q27743); assay: PfLDH activity inhibition – cell lysate, 3D7 strain, counter-screen for P. falciparum growth inhibition project (AID 2304);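 also: 0% = vehicle and 100% = reference inhibitor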; conditions: P. falciparum 3D7 crude extract, LDH APAD/NBT absorbance; at 2 µM; stronger effect = higher value
[4] = inhibition of 3D7 malaria parasite growth – strain 3D7 (AID 2306);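 also: 0% = DMSO wells and 100% = chloroquine plus artemisinin control wells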; conditions: P. falciparum 3D7 erythrocytic growth, LDH absorbance, 72 h; at 2 µM; stronger effect = higher value
[5] = biological target: Calcium-dependent protein kinase 1 (Plasmodium falciparum (isolate 3D7)) (UniProt P62344); assay: PfCDPK1 kinase inhibitors, biochemical, TCAMS library (AID 1159585; cut-off not given, nearly all actives have IC50 up to about 0.98 µM;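 also: inhibitors leave more ATP so luminescence rises with inhibition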); conditions: recombinant PfCDPK1, Kinase-Glo ATP depletion luminescence
[6] = biological target: Plasmodium falciparum protein kinase 6 (PK6, PF3D7_1337100) (UniProt Q8IDW1); assay: PfPK6 kinase inhibitors, biochemical, TCAMS library (AID 1159586); conditions: recombinant PfPK6, Kinase-Glo ATP depletion luminescence
[7] = biological target: Protein kinase 7 (PK7), Plasmodium falciparum 3D7 (PF3D7_0213400) (UniProt Q7YTF7); assay: inhibition of Plasmodium PK7 catalytic activity – biochemical, TCAMS antimalarial set, Kinase-Glo luminescence (AID 1159587); conditions: recombinant PfPK7, Kinase-Glo ATP depletion luminescence
[8] = biological target: Calcium-dependent protein kinase 4 (Plasmodium falciparum (isolate 3D7)) (UniProt Q8IBS5); assay: PfCDPK4 kinase inhibitors, biochemical, TCAMS library (AID 1159588; cut-off not given, nearly all actives have IC50 up to about 0.91 µM); conditions: recombinant PfCDPK4, Kinase-Glo ATP depletion luminescence
Calcium-dependent protein kinase 4 (Plasmodium falciparum (isolate 3D7)), sequence (Q8IBS5 whole entry, looked up): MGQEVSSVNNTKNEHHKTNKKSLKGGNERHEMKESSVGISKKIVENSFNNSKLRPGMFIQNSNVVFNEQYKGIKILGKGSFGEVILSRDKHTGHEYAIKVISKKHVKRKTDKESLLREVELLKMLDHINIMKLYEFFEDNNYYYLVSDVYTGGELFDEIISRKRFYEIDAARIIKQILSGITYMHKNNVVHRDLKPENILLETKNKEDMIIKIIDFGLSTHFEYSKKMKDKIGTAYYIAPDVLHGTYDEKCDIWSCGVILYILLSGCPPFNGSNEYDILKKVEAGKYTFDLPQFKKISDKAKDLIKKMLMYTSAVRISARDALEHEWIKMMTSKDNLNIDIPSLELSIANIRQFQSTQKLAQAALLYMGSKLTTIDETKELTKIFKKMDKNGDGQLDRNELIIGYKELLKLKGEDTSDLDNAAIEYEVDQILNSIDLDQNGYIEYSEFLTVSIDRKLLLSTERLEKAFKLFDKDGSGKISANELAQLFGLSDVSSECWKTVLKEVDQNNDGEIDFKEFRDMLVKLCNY

Protein kinase 7 (PK7), Plasmodium falciparum 3D7 (PF3D7_0213400), sequence (Q7YTF7 1-343): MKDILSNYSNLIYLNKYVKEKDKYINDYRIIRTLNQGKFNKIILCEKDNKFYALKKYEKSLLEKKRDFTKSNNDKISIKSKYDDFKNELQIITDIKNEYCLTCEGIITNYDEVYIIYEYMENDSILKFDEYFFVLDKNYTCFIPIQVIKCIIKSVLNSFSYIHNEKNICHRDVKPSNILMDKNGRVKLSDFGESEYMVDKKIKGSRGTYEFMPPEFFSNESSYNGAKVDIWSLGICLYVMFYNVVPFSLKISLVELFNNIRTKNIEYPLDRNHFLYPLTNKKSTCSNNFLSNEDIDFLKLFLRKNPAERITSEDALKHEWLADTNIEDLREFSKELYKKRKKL
Calcium-dependent protein kinase 1 (Plasmodium falciparum (isolate 3D7)), sequence (P62344 whole entry, looked up): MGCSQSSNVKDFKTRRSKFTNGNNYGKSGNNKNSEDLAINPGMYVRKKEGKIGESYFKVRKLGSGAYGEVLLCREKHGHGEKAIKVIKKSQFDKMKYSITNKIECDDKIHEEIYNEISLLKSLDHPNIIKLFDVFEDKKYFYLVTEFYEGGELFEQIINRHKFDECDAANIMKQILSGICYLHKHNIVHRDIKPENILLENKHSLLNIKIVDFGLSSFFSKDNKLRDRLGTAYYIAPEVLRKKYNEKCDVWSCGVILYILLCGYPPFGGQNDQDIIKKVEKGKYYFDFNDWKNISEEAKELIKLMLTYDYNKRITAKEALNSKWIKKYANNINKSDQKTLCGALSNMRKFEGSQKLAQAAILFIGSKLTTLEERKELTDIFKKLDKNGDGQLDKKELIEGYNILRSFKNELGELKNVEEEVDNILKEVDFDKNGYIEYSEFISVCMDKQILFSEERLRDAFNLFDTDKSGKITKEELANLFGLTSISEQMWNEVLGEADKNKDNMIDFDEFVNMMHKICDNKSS
L-lactate dehydrogenase (Plasmodium falciparum (isolate CDC / Honduras)), sequence (Q27743 whole entry, looked up): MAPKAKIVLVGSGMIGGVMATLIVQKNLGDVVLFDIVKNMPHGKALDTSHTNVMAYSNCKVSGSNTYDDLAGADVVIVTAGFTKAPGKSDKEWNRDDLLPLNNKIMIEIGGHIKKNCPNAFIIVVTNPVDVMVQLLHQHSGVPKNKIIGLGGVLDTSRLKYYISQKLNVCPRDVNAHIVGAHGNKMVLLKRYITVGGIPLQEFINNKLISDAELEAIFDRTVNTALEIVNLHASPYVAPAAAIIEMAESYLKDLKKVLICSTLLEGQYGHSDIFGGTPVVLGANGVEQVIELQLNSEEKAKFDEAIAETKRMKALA
Plasmodium falciparum protein kinase 6 (PK6, PF3D7_1337100), sequence (Q8IDW1 1-305): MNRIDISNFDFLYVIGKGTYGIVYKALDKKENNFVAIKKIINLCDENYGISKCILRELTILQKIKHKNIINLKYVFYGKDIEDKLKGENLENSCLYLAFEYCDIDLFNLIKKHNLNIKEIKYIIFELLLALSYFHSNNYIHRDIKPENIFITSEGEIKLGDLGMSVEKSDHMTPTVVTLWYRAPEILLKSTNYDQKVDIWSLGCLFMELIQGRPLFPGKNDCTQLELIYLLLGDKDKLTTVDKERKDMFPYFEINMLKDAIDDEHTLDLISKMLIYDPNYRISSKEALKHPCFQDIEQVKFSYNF

O=C(c1cc(C(=O)Nc2ccc(F)cc2)c(=O)n(-c2ccc(F)cc2)c1)c1cc(Cl)ccc1O
active: growth inhibition [1] 98% | growth inhibition [4] 101%
inactive: inhibition [2] 13% | inhibition [3] -4% | outcome [5] | outcome [6] | outcome [7] | outcome [8]

O=C(Nc1ccc(Cl)cc1)c1cc(Cl)ccc1NC(=O)C1(c2ccc(Cl)cc2)CCCC1
inactive: growth inhibition [1] 29% | inhibition [2] 13% | inhibition [3] -4% | outcome [5] | outcome [6] | outcome [7] | outcome [8]
active: growth inhibition [4] 85%

O=C(/C=C/c1ccc(Cl)c(Cl)c1)NCCCCN1CCCN(C(=O)Nc2ccc(Cl)c(Cl)c2)CC1
active: growth inhibition [4] 96%
inactive: growth inhibition [1] 1% | inhibition [2] 22% | inhibition [3] 3% | outcome [5] | outcome [6] | outcome [7] | outcome [8]

O=C(NCC1CCN(Cc2ccsc2)C1)c1cc(-c2cccc(C(F)(F)F)c2)cs1 (stereo not drawn)
active: growth inhibition [4] 98%
inactive: growth inhibition [1] 15% | inhibition [2] 37% | inhibition [3] -2% | outcome [5] | outcome [6] | outcome [7] | outcome [8]

CC(=NNC(=S)Nc1ccccc1Cl)c1ccccn1
inactive: inhibition [3] 6% | outcome [5] | outcome [6] | outcome [7] | outcome [8]
active: growth inhibition [1] 99% | inhibition [2] 69% | growth inhibition [4] 100%

O=C(/C=C/c1ccc(Cl)c(Cl)c1)NCCCCN1CCCN(C(=O)Nc2ccc(F)c(Cl)c2)CC1
inactive: growth inhibition [1] 2% | inhibition [3] 1% | outcome [5] | outcome [6] | outcome [7] | outcome [8]
active: inhibition [2] 69% | growth inhibition [4] 87%

CN(C)c1ccc(C=C2SC(=N)N(c3nccs3)C2=O)cc1
active: growth inhibition [1] 50% | growth inhibition [4] 97%
inactive: inhibition [2] 38% | inhibition [3] 2% | outcome [5] | outcome [6] | outcome [7] | outcome [8]

c1ccc(-c2csc(Nc3nc4cc5c(cc4s3)OCO5)n2)nc1
active: growth inhibition [1] 99% | growth inhibition [4] 81%
inactive: inhibition [2] 46% | inhibition [3] -3% | outcome [5] | outcome [6] | outcome [7] | outcome [8]

COc1cc(C)nc2ccc(NC(=O)Nc3ccccc3[N+](=O)[O-])cc12
active: growth inhibition [1] 58% | growth inhibition [4] 101%
inactive: inhibition [2] 6% | inhibition [3] -1% | outcome [5] | outcome [6] | outcome [7] | outcome [8]

CCc1c[nH]c2c(N3CCCC3=O)cc(C(=O)N[C@@H](Cc3ccccc3)[C@H](O)CNC(C)(C)CCCC(C)C)cc12
inactive: inhibition [2] 22% | inhibition [3] 1% | outcome [5] | outcome [6] | outcome [7] | outcome [8]
active: growth inhibition [1] 97% | growth inhibition [4] 96%

Cc1cc(NCCC(=O)NCCOc2ccccc2)nc(NCCc2ccccc2)n1
inactive: growth inhibition [1] 9% | inhibition [2] -6% | inhibition [3] -1% | outcome [5] | outcome [6] | outcome [7] | outcome [8]
active: growth inhibition [4] 99%

O=C(CSc1nc2ccccc2c(=O)n1CC1CCCO1)Nc1cc(C(F)(F)F)ccc1Cl (stereo not drawn)
inactive: inhibition [2] 12% | inhibition [3] -2% | outcome [5] | outcome [6] | outcome [7] | outcome [8]
active: growth inhibition [1] 95% | growth inhibition [4] 97%

CCc1ccc(NC(=O)c2ccc(CN3CCCN(Cc4cccs4)CC3)cc2)cc1
inactive: growth inhibition [1] -1% | inhibition [3] 0% | outcome [5] | outcome [6] | outcome [7] | outcome [8]
active: inhibition [2] 57% | growth inhibition [4] 87%

O=C(CCN(Cc1ccco1)c1nc(-c2ccc(F)cc2)nc2ccccc12)NC1CC1
inactive: inhibition [2] -12% | inhibition [3] 4% | outcome [5] | outcome [6] | outcome [7] | outcome [8]
active: growth inhibition [1] 54% | growth inhibition [4] 94%

c1ccc(CN2CCC(NCc3ccc(-c4ccc(CNCc5cccnc5)cn4)cc3)CC2)cc1
active: growth inhibition [4] 97%
inactive: growth inhibition [1] 13% | inhibition [2] -1% | inhibition [3] -5% | outcome [5] | outcome [6] | outcome [7] | outcome [8]

CC(=O)c1c[nH]c(C(=O)Nc2ccc(-c3cn4ccccc4n3)cc2)c1
inactive: inhibition [2] 20% | inhibition [3] 4% | outcome [5] | outcome [6] | outcome [7] | outcome [8]
active: growth inhibition [1] 95% | growth inhibition [4] 98%

Cc1cnc(C(=O)Nc2cccc(-c3cccc(-c4nc5c(C)cccc5[nH]4)c3)c2)cn1
active: growth inhibition [4] 99%
inactive: growth inhibition [1] 45% | inhibition [2] 15% | inhibition [3] -1% | outcome [5] | outcome [6] | outcome [7] | outcome [8]

O=C(Nc1ccccc1Br)c1cn(-c2ccccc2)nc1-c1cccc([N+](=O)[O-])c1
inactive: growth inhibition [1] 36% | inhibition [2] 7% | inhibition [3] -5% | outcome [5] | outcome [6] | outcome [7] | outcome [8]
active: growth inhibition [4] 92%

Cc1cccc2[nH]c(-c3cccc(-c4ccc(NC(=O)COc5ccccc5C(N)=O)cc4)c3)nc12
inactive: growth inhibition [1] 47% | inhibition [2] 18% | inhibition [3] -8% | outcome [5] | outcome [6] | outcome [7] | outcome [8]
active: growth inhibition [4] 101%

CCCc1cc(OC)c(C[C@H]2c3cc(O)c(Cl)cc3CCN2C)cc1OC
inactive: inhibition [2] -3% | inhibition [3] -6% | outcome [5] | outcome [6] | outcome [7] | outcome [8]
active: growth inhibition [1] 98% | growth inhibition [4] 97%

O[C@@H](c1ccccc1)[C@@H]1CN(CCC2C[C@@H]3CC[C@H]2C3)CC[C@@]1(O)c1ccccc1 (stereo partly drawn)
inactive: inhibition [2] -1% | inhibition [3] -2% | outcome [5] | outcome [6] | outcome [7] | outcome [8]
active: growth inhibition [1] 99% | growth inhibition [4] 97%

O=[N+]([O-])c1ccc(NC(=NCCOc2ccccc2)Nc2ccccc2Br)c(O)c1
active: growth inhibition [1] 70% | growth inhibition [4] 88%
inactive: inhibition [2] 6% | inhibition [3] -9% | outcome [5] | outcome [6] | outcome [7] | outcome [8]

CCN(CC)CCN(Cc1ccc(-c2ccc(C(F)(F)F)cc2)cc1)C(=O)Cn1c(CCc2ccc(F)c(F)c2)cc(=O)c2ccccc21
inactive: growth inhibition [1] 26% | inhibition [2] 23% | inhibition [3] -1% | outcome [5] | outcome [6] | outcome [7] | outcome [8]
active: growth inhibition [4] 95%

O=C(/C=C/c1ccc(Cl)c(Cl)c1)N1CCC(CCN2CCC(c3nc4ccc(O)cc4[nH]3)CC2)CC1
active: growth inhibition [1] 60% | growth inhibition [4] 100%
inactive: inhibition [2] 42% | inhibition [3] 4% | outcome [5] | outcome [6] | outcome [7] | outcome [8]

COc1cccc(-c2csc(C(=O)NCC3CCN(Cc4ccc(C(C)C)cc4)C3)c2)c1 (stereo not drawn)
active: growth inhibition [4] 86%
inactive: growth inhibition [1] 9% | inhibition [2] 35% | inhibition [3] 0% | outcome [5] | outcome [6] | outcome [7] | outcome [8]

O=C(/C=C/c1ccccc1)N1CCOC(CCN2CCC(c3ccccc3)CC2)(c2ccc(Cl)c(Cl)c2)C1 (stereo not drawn)
active: growth inhibition [1] 63% | growth inhibition [4] 89%
inactive: inhibition [2] 4% | inhibition [3] 2% | outcome [5] | outcome [6] | outcome [7] | outcome [8]

CC(C)(CNC(=O)/C=C/c1ccc(C(F)(F)F)cc1)CNc1cc(=O)c2ccccc2[nH]1
active: growth inhibition [4] 95%
inactive: growth inhibition [1] 27% | inhibition [2] -1% | inhibition [3] -6% | outcome [5] | outcome [6] | outcome [7] | outcome [8]

CC1(C)N=C(N)N=C(N)N1OCCOc1ccc(Cc2ccccc2)cc1
inactive: growth inhibition [1] 26% | inhibition [3] 3% | outcome [5] | outcome [6] | outcome [7] | outcome [8]
active: inhibition [2] 62% | growth inhibition [4] 94%

Nc1ncc(-c2ccsc2)c2ccc(-c3cc(NCc4ccccc4)ncn3)cc12
active: growth inhibition [1] 86% | growth inhibition [4] 101%
inactive: inhibition [2] 0% | inhibition [3] 3% | outcome [5] | outcome [6] | outcome [7] | outcome [8]

O=C(c1ccc(OCCn2ccnc2)cc1)N1CCC(c2ccc(Br)cc2)C1 (stereo not drawn)
active: growth inhibition [1] 99% | growth inhibition [4] 100%
inactive: inhibition [2] 49% | inhibition [3] -3% | outcome [5] | outcome [6] | outcome [7] | outcome [8]

Oc1ccc(CCNc2nc(NCCCOc3ccccc3-c3cccnc3)nc(N3CCNCC3)n2)cc1
active: growth inhibition [4] 92%
inactive: growth inhibition [1] 1% | inhibition [2] 10% | inhibition [3] 0% | outcome [5] | outcome [6] | outcome [7] | outcome [8]

CO/C(=C\C=C\c1cc2cc(Cl)c(Cl)cc2[nH]1)C(=O)NC1C[C@H]2CCC[C@@H](C1)N2C (stereo partly drawn)
active: growth inhibition [1] 51% | growth inhibition [4] 93%
inactive: inhibition [2] 42% | inhibition [3] -2% | outcome [5] | outcome [6] | outcome [7] | outcome [8]

CCNc1cc(C(=O)N[C@@H](Cc2ccccc2)[C@H](O)CNCc2cccc(-c3cncnc3)c2)cc(N2CCCC2=O)c1
inactive: inhibition [2] 5% | inhibition [3] 2% | outcome [5] | outcome [6] | outcome [7] | outcome [8]
active: growth inhibition [1] 96% | growth inhibition [4] 97%

O=C(NCC1CCN(CCN2CCc3ccc4c(c3C2)OCO4)CC1)c1ccc(-c2ccc(C(F)(F)F)cc2)cc1
inactive: growth inhibition [1] 34% | inhibition [3] -5% | outcome [5] | outcome [6] | outcome [7] | outcome [8]
active: inhibition [2] 66% | growth inhibition [4] 93%

CCOc1c(CNCCCNc2cc(=O)c3ccccc3[nH]2)cc(I)cc1OC
active: growth inhibition [4] 91%
inactive: growth inhibition [1] 6% | inhibition [2] -4% | inhibition [3] 2% | outcome [5] | outcome [6] | outcome [7] | outcome [8]

CC(C)c1ccc(NC(=S)NN=Cc2ccccn2)cc1
active: growth inhibition [1] 98% | growth inhibition [4] 100%
inactive: inhibition [2] 47% | inhibition [3] -12% | outcome [5] | outcome [6] | outcome [7] | outcome [8]

— PubChem BioAssay
